Sampled rows, rich in hits. Any-hit rate of the full collection: about 3.3%.
Tau FP inhib: qHTS for Inhibitors of Tau Fibril Formation, Fluorescence Polarization | Microtubule-associated protein tau (Homo sapiens), P10636 | 280,000 tested, 0.39% active | Potency, µM (series often up to 57.7 µM), for the others: at the top dose activity, negative = inhibition, actives largely listed as inhibitors | K18 P301L tau heparin fibrillization, Alexa594 FP, 6 h; also: nearly all actives have a fitted effect of over 55% in size
Target sequence (P10636 561-689 P618L limits assumed): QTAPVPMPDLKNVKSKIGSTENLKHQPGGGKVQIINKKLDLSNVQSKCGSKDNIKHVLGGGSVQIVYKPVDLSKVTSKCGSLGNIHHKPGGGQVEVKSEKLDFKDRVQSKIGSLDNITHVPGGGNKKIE
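Compound effects on tau fibrillization are measured by Alexa 594 fluorescence polarization (ex 555, em 632 nm). K18 P301L tau is used at 15 uM with 0.24 uM labeled tracer, and 20 uM heparin induces aggregation over 6 hr at 37 C.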
NPSR antag: qHTS Assay for Antagonists of the Neuropeptide S Receptor: cAMP Signal Transduction | Q6W5P4 | CHO-NPSR cells, cAMP TR-FRET, antagonist mode | Potency, µM (series often up to 38.3 µM), inactives show at the top dose activity change, negative = inhibition, usual class: inhibitors | 220,000 tested, 1% active | AID 1461, 2008; also: nearly all actives have a fitted effect of over 50% in size
Target sequence (Q6W5P4 whole entry, looked up): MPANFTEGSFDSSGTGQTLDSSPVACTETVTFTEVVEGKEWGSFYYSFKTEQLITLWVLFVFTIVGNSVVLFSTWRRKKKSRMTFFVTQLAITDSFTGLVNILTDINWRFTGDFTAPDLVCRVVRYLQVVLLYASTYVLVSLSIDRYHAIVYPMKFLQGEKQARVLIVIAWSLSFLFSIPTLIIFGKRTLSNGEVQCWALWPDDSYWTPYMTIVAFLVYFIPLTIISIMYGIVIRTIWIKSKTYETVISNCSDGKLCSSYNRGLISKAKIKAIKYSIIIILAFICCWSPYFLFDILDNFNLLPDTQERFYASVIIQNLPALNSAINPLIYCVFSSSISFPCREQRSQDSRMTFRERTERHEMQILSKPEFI
Tau fibril ThT: qHTS for Inhibitors of Tau Fibril Formation, Thioflavin T Binding | recombinant tau K18 P301L, heparin-induced fibrillization, ThT fluorescence | Potency, µM (doses to about 57.4 µM), for the others: top-dose activity, negative = inhibition, actives largely listed as inhibitors | 270,000 tested, 2.1% active; also: nearly all actives have a fitted effect of over 55% in size
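Recombinant human tau K18 fragment […] carrying P301L, 15 uM unlabeled plus 0.24 uM Alexa 594-labeled, was fibrillized with 20 uM heparin in 100 mM sodium acetate pH 7 for 6 hr at 37 C; 30 uM ThT fluorescence read after 1 hr.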
Luc counter: Counterscreen for Luciferase (Kinase-Glo TM) Inhibition. Kinase-Glo luciferase, ATP luminescence, 8 min. Potency, µM (titrated, usually from 38.3 µM), for inactives: top-dose activity change, negative = inhibition, hits mostly inhibitors. 200,000 tested, 0.28% active; also: nearly all actives have a fitted effect of over 60% in size
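Inhibition of Kinase-Glo luciferase light generation was assessed at 10 uM ATP in pH 7.2 imidazole buffer, with luminescence measured after eight minutes at ambient temperature.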
Tau fluor counter: Counterscreen qHTS for Inhibitors of Tau Fibril Formation, Fluorescence Polarization. Potency, µM (titrated, usually from 57.7 µM), without a hit: at the top dose activity change, negative = decrease. 280,000 tested, 0.93% active. tau K18 P301L (four-repeat tau fragment) Alexa594 fluorescence, heparin fibrillization; also: nearly all actives have a fitted effect of over 55% in size
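Human K18 P301L tau (15 uM unlabeled plus 0.24 uM Alexa 594-labeled, final) in 100 mM sodium acetate pH 7 was mixed with compound and 20 uM heparin and incubated 6 hr at 37 C.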
* marks the source's active call; other numbers are inactive results; ? = inconclusive; . = not tested or not shown; [ ] = dose if it differs, or a comment. Calls follow the shape of the dose curve; as a rule, active = well fitted curve in the direction sought with a large enough effect; inconclusive = small, poorly fitted or top-dose-only effect, or another doubt; inactive = no such curve, though single readings can be large; an effect the other way counts as inactive or inconclusive. % is scaled to controls: 0 for no effect and ±100 for the full control effect; potency is read from the fitted curve at half-maximal effect.

SMILES	Tau FP inhib	NPSR antag	Tau fibril ThT	Luc counter	Tau fluor counter
CCOC(=O)Cc1csc(NC(=O)c2sc3nc4ccc(C)cc4cc3c2N)n1	9.0%	-7.6%[46.1 µM]	3.16µM*	-1.6%	-15.7%
CN(C)c1ccc(NC2=C(Cl)C(=O)c3ccccc3C2=O)cc1	14.1µM*	?	7.94µM*	-14.2%	3.55µM*[quencher]
O=C(O)CCc1nnc2cnc3ccccc3n12	-4.3%	.	?	.	-18.3%
C=C[C@@H](C1=CC(=O)C(OC)=C(OC)C1=O)c1ccccc1	?	.	28.2µM*	3.0%	?
CCc1ccccc1NC(=O)c1ccc2c(c1)N(Cc1cc(C)ccc1C)C(=O)c1ccccc1S2(=O)=O	-18.7%	.	10.4%	.	-5.5%
O=C(NCc1ccccc1Cl)c1ccc2c(c1)nnn2C1CCCC1	4.1%	.	-0.1%	.	-9.4%
COc1cc(OC)c(NC(=O)c2nnn(Cc3ccc(C)cc3)c2N)cc1Cl	?	.	-14.9%	.	?
CCOc1ccc(/C=C2\SC(=S)N(NS(=O)(=O)c3ccc(C)cc3)C2=O)cc1OC	-6.1%	-22.6%	?	.	-2.7%
Cc1cc(/C=C2\SC(=S)N(C)C2=O)c(C)n1-c1cccc(O)c1	-11.4%	?	7.94µM*	.	10µM*[quencher]
CCN(CC)c1ccc2c(Cl)c(Br)c(=O)oc2c1	-0.6%	3.16µM*	-13.7%	-3.1%	?
O=C(Nc1ccccc1Cl)C1CCN(c2nc3ccccc3nc2C(F)(F)F)CC1	-2.6%	.	-4.4%	.	-9.3%
CC(=NCCc1c(C)[nH]c2ccc(OC(F)(F)F)cc12)C1=C(O)CC(c2ccccc2)CC1=O (stereo not drawn)	?	10µM*	1.2%	5.2%	?
COc1cc([N+](=O)[O-])ccc1NC(=O)Nc1ccc2c(c1)OCCO2	?	-13.8%	12.6µM*	1.0%	15.8µM*[quencher]
O=C1/C(=C/c2ccc(O)c(O)c2)SC(=S)N1Nc1ccccc1	-4.8%	-54.1%	5.01µM*	.	11.2µM*[quencher]
Cn1c(O)c(N=N/C(=N/c2ccccn2)c2ccccn2)c2cc(Br)ccc21	.	.	.	-6.3%	.
Cc1oc(-c2ccc3c(c2)OCCO3)cc1C(=O)O	-5.7%	?	0.7%	12.6µM*	6.3%
CCc1ccc(CN(Cc2ccco2)c2cnc(S(C)(=O)=O)nc2C(=O)Nc2ccc(C)c(Cl)c2)cc1	?	.	7.0%	.	3.5%
Cc1ccccc1Nc1nc(N)c2ccccc2n1	3.5%	-5.6%	-5.8%	12.6µM*	1.7%
Cc1cccc(NC(=O)CN2C(=O)CSc3ccc(S(=O)(=O)N4CCCC4)cc32)c1C	-3.6%	.	-4.4%	.	-18.3%
O=c1cc(-c2ccccc2)[nH]c2nc3ccccc3n12	-9.1%	-7.8%[46.1 µM]	?	12.6µM*	-8.5%
COc1cc(NC(=O)Nc2cccc(C(C)=O)c2)cc(OC)c1OC	?	-15.3%[46.1 µM]	-18.9%	4.1%	?
O=C(CC1Nc2ccccc2NC1=O)Nc1cc(Cl)cc(Cl)c1 (stereo not drawn)	7.6%	-4.2%[46.1 µM]	?	17.0%	14.1µM*[quencher]
Cc1[nH]nc(N)c1N=Nc1ccc(Br)cc1	6.2%	-4.4%	11.2µM*	1.7%	?
CCOc1ccc(/C=N/NC(=O)c2[nH]ncc2Br)c(O)c1	10.3%	-19.2%	?	11.2µM*	-19.2%
Cc1cc(=O)n(Cc2c(F)cccc2Cl)c2c1c(C)nn2-c1cccc(F)c1	-8.6%	.	?	.	-2.0%
SMILES	Tau FP inhib	NPSR antag	Tau fibril ThT	Luc counter	Tau fluor counter
CC(C(Sc1ccccc1N)c1ccccc1)[N+](=O)[O-] (stereo not drawn)	?	?	.	.	-24.6%
Cc1cc(N2CCC(C)CC2)nc2ccc(NC(=O)Cc3c(F)cccc3Cl)cc12	4.5%	.	?	.	?
O=C(c1coc2ccc(O)cc12)C1CC1	11.7%	?	-10.5%	-1.4%	-3.6%
N#Cc1ccccc1Sc1ccccc1N	4.6%	-12.3%[46.1 µM]	8.2%	2.1%	-3.3%
COc1ccc(-c2cc3nc(C)c(CCC(=O)N4CCN(c5ccccc5F)CC4)c(C)n3n2)c(OC)c1	8.2%	.	-14.6%	.	-11.8%
CC1(C)Oc2ccc3ccc(=O)oc3c2/C(=C/Nc2ccc(O)cc2)C1=O	7.7%	?	-16.7%	-0.3%	12.6µM*[quencher]
COc1cccc(C2CC(=O)Nc3c2c(=O)[nH]c2nc4ccccc4n32)c1 (stereo not drawn)	-4.5%	.	?	.	-26.8%
CCN(CC)S(=O)(=O)c1ccc2c(c1)N(CC(=O)NCCCN1CCN(c3cc(Cl)ccc3C)CC1)C(=O)CO2	11.1%	.	-17.2%	.	-17.5%
Cc1[nH]n(C(N)=S)c(=O)c1N=Nc1cc(-c2ccc(Br)cc2)[nH]n1	3.0%	-18.2%	2.24µM*	1.3%	?
CS(=O)(=O)N1CCC2(CC1)CN(c1ccccn1)C2	.	.	.	-0.9%	.
COc1ccc(Cl)cc1NC(=O)c1cc(=O)c2cc(C)cc(C)c2o1	-4.5%	.	-6.8%	.	-7.8%
CC1SC(c2ccccc2Cl)NC1=O (stereo not drawn)	3.4%	-8.5%[46.1 µM]	-3.5%	4.3%	-3.4%
O=C(c1ccco1)[C@@H]1[C@@H]2C(=O)N(c3ccc(Br)cc3)C(=O)[C@@H]2C2c3ccccc3C=CN21 (stereo partly drawn)	-17.9%	-24.9%[46.1 µM]	20µM*	0.5%	-29.2%
O=C(/C=C/c1ccc(O)cc1)c1ccc(O)cc1O	7.6%	?	10µM*	-3.1%	?
CC1=NN(c2ccccc2)C(=O)/C1=C/N(C)C	-11.9%	0.4%[7.67 µM]	-8.9%	.	-5.0%
N#CC1=C(Nc2ccccc2Cl)SC(c2ccccc2O)NC1=O (stereo not drawn)	31.6µM*	-8.5%	?	.	-25.0%
COc1cc(-c2nc(-c3ccccc3)c(-c3cccs3)[nH]2)cc(OC)c1OC	?	?	-21.0%	-6.3%	?
Oc1csc(Cc2nc(-c3ccc(-c4ccccc4)cc3)cs2)n1	4.6%	-6.8%[46.1 µM]	?	-9.4%	-28.8%
Cc1ccccc1NC(=O)c1c(C)oc2ccc(O)c(CN3CCOCC3)c12	1.6%	.	-7.3%	.	-9.1%
COc1ccc(C2=C(Nc3ccc(Br)c(C)c3)c3ccccc3C2=O)cc1	5.5%	.	?	.	3.98µM*[quencher]
COc1ccc(NS(=O)(=O)c2ccc3[nH]c4c(c3c2)CCCCCC4)cc1	0.0%	.	15.1%	.	5.01µM*[quencher]
Cc1ccc(C(=O)Nc2ccc(Cl)cn2)cc1	-4.9%	-3.6%[46.1 µM]	-11.0%	3.1%	-10.0%
Cc1cc(/C=N\NC(=O)COc2cccc3cccnc23)c(C)n1-c1ccccc1	-10.8%	7.0%	25.1µM*	-2.3%	?
COCCCNC(=O)c1ccc2c3c(onc13)-c1ccccc1C2=O	?	?	6.31µM*	.	5.62µM*[quencher]
Cc1cc(N2CCN(C)CC2)nc2ccc(NC(=O)Nc3ccccc3)cc12	?	.	?	.	17.8µM*[quencher]

From PubChem BioAssay
